This note sets out measurements from PubChem BioAssay (NCI).

Test systems include SR leukemia; RPMI-8226 leukemia; OVCAR-8 ovarian; OVCAR-5 ovarian; OVCAR-4 ovarian; SK-OV-3 ovarian; IGROV1 ovarian; OVCAR-3 ovarian; NCI/ADR-RES ovarian; HS 578T breast.
Common to all, as to assay: NCI-60 one-dose screen, 48 h (100 = growth as untreated, 0 = no growth, -100 = all killed)
What all share (details): 10 µM unless noted

Structures are written as SMILES. The panel holds about 83,000 compounds, 20% with a hit somewhere; the sample as a whole holds those more often.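 Results are percent growth after 48 hours of single-concentration exposure. 100 means growth as in untreated cells, lower positive values show inhibition; negative values down to -100 show cell death.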 A number with no mark means an inactive call. The source made the active and inactive calls. How the source made its calls: active means growth percent below 10; inactive means the rest.

Consider `CCCCCCCCCCCCNC(=S)N/N=C/c1ccc(Cl)c(Cl)c1`, for which the growth with SR leukemia is 93.8%; in the test on RPMI-8226 leukemia, 102%; in the test on OVCAR-8 ovarian it was 100%; in the test on OVCAR-5 ovarian it was 93.9%; in the test with OVCAR-4 ovarian, 99.3%; in the test on SK-OV-3 ovarian, 114%. Also, the growth was 119% with IGROV1 ovarian, 111% with OVCAR-3 ovarian and 113% in the test with NCI/ADR-RES ovarian.

Take `O=C(O)c1cccc([N+](=O)[O-])c1/C=C/c1ccccc1`: the growth in the test on SR leukemia was 85.2%; with RPMI-8226 leukemia, 105%; with OVCAR-8 ovarian it was 115%; in the test with OVCAR-5 ovarian, 108%; in the test with OVCAR-4 ovarian, 83.2%; in the test with SK-OV-3 ovarian, 94.6%. The growth in the test on IGROV1 ovarian was 94.8%; with OVCAR-3 ovarian, 103%; in the test with NCI/ADR-RES ovarian it was 103%.

Consider `CN(C)c1ccc(C2CC(c3ccccc3)=NN2/C=C2\SC(=O)NC2=O)cc1` (stereo unspecified), for which the growth is 50.8% with SR leukemia; 87.7% in the test on RPMI-8226 leukemia; 100% in the test with OVCAR-8 ovarian; 94.2% in the test with OVCAR-5 ovarian; 82.6% in the test on OVCAR-4 ovarian; 115% with SK-OV-3 ovarian. Further, the growth with IGROV1 ovarian was 94%; with OVCAR-3 ovarian, 101%; in the test with NCI/ADR-RES ovarian, 95.2%.

For `O=C(Nc1cccc(Cl)c1)c1cc([N+](=O)[O-])ccc1O`, the growth in the test on SR leukemia is 57%; in the test with RPMI-8226 leukemia, 25.4%; with OVCAR-8 ovarian, 69.3%; with OVCAR-5 ovarian, 68.8%; with OVCAR-4 ovarian, 46.1%; with SK-OV-3 ovarian, 59.8%. The growth is 62.5% with IGROV1 ovarian, 42% in the test with OVCAR-3 ovarian, 41.9% in the test with HS 578T breast and 56% with NCI/ADR-RES ovarian.

Take `COc1ccc(OC)c(C(=O)c2oc3ccc(Br)cc3c2N)c1`: the growth is 10.2% in the test with SR leukemia; -16.5% (active) in the test with RPMI-8226 leukemia; 16.6% in the test on OVCAR-8 ovarian; 45.5% in the test with OVCAR-5 ovarian; 49.4% with OVCAR-4 ovarian; -6.27% (active) in the test with SK-OV-3 ovarian. Moreover, the growth with IGROV1 ovarian is 41.2%; with OVCAR-3 ovarian, 3.65% (active); in the test on NCI/ADR-RES ovarian it was 15.1%.

For `Cc1ccc(C(=O)c2sc3nc4c(cc3c2N)CCCC4)c(C)c1`, the growth is 9.04% (active) in the test with SR leukemia; -12.3% (active) in the test on RPMI-8226 leukemia; 17.5% with OVCAR-8 ovarian; 47.2% in the test with OVCAR-5 ovarian; 39.8% in the test with OVCAR-4 ovarian; 19.9% with SK-OV-3 ovarian. Besides, the results for the growth in the test on IGROV1 ovarian, with OVCAR-3 ovarian and in the test with NCI/ADR-RES ovarian were 41.4%, 12% and 13.9%, respectively.

As for `NC(CC(N)C(=O)O)C(=O)O` (stereo unspecified), the growth with SR leukemia is 89.9%; with RPMI-8226 leukemia, 98.6%; with OVCAR-8 ovarian it was 100%; in the test with OVCAR-5 ovarian it was 97%; with OVCAR-4 ovarian, 99.2%; with SK-OV-3 ovarian it was 111%. For the same compound, the growth in the test on IGROV1 ovarian is 108%; in the test on OVCAR-3 ovarian it was 107%; in the test on NCI/ADR-RES ovarian, 107%.

As for `Clc1nc(Cl)c2ncn(C/C=C/Cn3cnc4c(Cl)nc(Cl)nc43)c2n1`, the growth is -14.2% (active) in the test with SR leukemia; -17.3% (active) in the test on RPMI-8226 leukemia; 7.73% (active) with OVCAR-8 ovarian; 112% with OVCAR-5 ovarian; 94.6% in the test on OVCAR-4 ovarian; 103% in the test on SK-OV-3 ovarian. Besides, the results for the growth in the test with IGROV1 ovarian, in the test with OVCAR-3 ovarian and in the test with NCI/ADR-RES ovarian were 17.7%, 60.5% and 99%, respectively.

On to `CC(=O)Nc1ccc(S(=O)(=O)N2C(=O)CCC2C(=O)Nc2ccc(Br)cc2)cc1` (stereo unspecified), for which the growth was 16.9% with SR leukemia; 10.1% in the test with RPMI-8226 leukemia; 47.5% with OVCAR-8 ovarian; 77.5% with OVCAR-5 ovarian; 25.5% in the test on OVCAR-4 ovarian; 69.2% in the test on SK-OV-3 ovarian. Moreover, the figures for the growth in the test on IGROV1 ovarian, with OVCAR-3 ovarian and in the test with NCI/ADR-RES ovarian were 37.4%, 24.4% and 41.8%, respectively.

In the case of `CC(=O)Nc1ccc2c(c1)/C(=C\C=C/c1ccc([N+](C)(C)C)cc1)c1ccccc1-2`, the growth was 90% in the test with SR leukemia; 73.6% with RPMI-8226 leukemia; 57.4% with OVCAR-8 ovarian; 53.9% with OVCAR-5 ovarian; 28.1% in the test with OVCAR-4 ovarian; 70.2% in the test on SK-OV-3 ovarian. The growth is 67.1% in the test on IGROV1 ovarian, 78% with OVCAR-3 ovarian and 101% in the test on NCI/ADR-RES ovarian.

For `O=C1Nc2ccc(Br)cc2C1=N/C=c1\[nH]c(=O)/c(=C/c2ccc(Cl)cc2)s1`, the growth in the test on SR leukemia was 81.6%; with RPMI-8226 leukemia it was 98.2%; in the test with OVCAR-8 ovarian it was 93.6%; in the test with OVCAR-5 ovarian, 106%; in the test with OVCAR-4 ovarian, 108%; with SK-OV-3 ovarian, 91.4%. The growth in the test on IGROV1 ovarian was 105%; with HS 578T breast, 100%; with NCI/ADR-RES ovarian it was 104%.

On to `COc1cc(NCCN=C(N)NC(N)=NC(C)C)c2ncccc2c1`, for which the growth was 74.8% in the test with SR leukemia; 73.3% in the test with RPMI-8226 leukemia; 87% in the test with OVCAR-8 ovarian; 80.2% in the test on OVCAR-5 ovarian; -40.1% (active) in the test with OVCAR-4 ovarian; 92.3% in the test with SK-OV-3 ovarian. Besides, the growth with IGROV1 ovarian is -4.12% (active); in the test with OVCAR-3 ovarian, 6.45% (active); in the test with NCI/ADR-RES ovarian, 99.4%.

With `Oc1ccc(Cl)cc1-c1cc(-c2ccc(Cl)cc2)n[nH]1`, the growth in the test with SR leukemia is 41.6%; in the test on RPMI-8226 leukemia, 40.4%; in the test on OVCAR-8 ovarian, 72.5%; with OVCAR-5 ovarian, 73.3%; with OVCAR-4 ovarian, 35%; with SK-OV-3 ovarian, 79%. Also, the results for the growth with IGROV1 ovarian, with HS 578T breast and in the test with NCI/ADR-RES ovarian were 34.5%, 81.5% and 65.1%, respectively.

With `CCC1=C[C@@H]2CN(C1)Cc1c([nH]c3ccccc13)[C@@](C(=O)OC)(c1cc3c(cc1OC)N(C=O)[C@H]1[C@@](O)(C(=O)OC)[C@H](OC(C)=O)[C@]4(CC)[C@@H]5C[C@@H]5CN5CC[C@]31[C@@H]54)C2`, the growth was 9.37% (active) in the test with SR leukemia; -6.79% (active) with RPMI-8226 leukemia; 8.45% (active) in the test on OVCAR-8 ovarian; 44.2% with OVCAR-5 ovarian; 47% in the test on OVCAR-4 ovarian; 5.16% (active) in the test with SK-OV-3 ovarian. In addition, the growth with IGROV1 ovarian is 30.8%; in the test on HS 578T breast it was 26.3%; in the test on NCI/ADR-RES ovarian, -28.8% (active).

As to `COc1cc(CNC(=O)CSc2nc3ccccc3c(=O)n2Cc2cc(OC)c(OC)c(OC)c2)cc(OC)c1OC`, the growth is 123% in the test on SR leukemia; 102% with RPMI-8226 leukemia; 96.4% in the test with OVCAR-8 ovarian; 102% in the test with OVCAR-5 ovarian; 103% in the test on OVCAR-4 ovarian; 108% in the test with SK-OV-3 ovarian. In addition, the growth is 97.9% with IGROV1 ovarian, 110% with HS 578T breast and 103% with NCI/ADR-RES ovarian.

As for `CCC1CCc2nc3sc(C(=O)Nc4cccc(C)c4)c(N)c3cc2C1` (stereo unspecified), the growth with SR leukemia is 11%; with RPMI-8226 leukemia, 56.5%; in the test with OVCAR-8 ovarian, 94.2%; with OVCAR-5 ovarian, 105%; in the test on OVCAR-4 ovarian it was 85%; in the test on SK-OV-3 ovarian, 96.9%. In addition, the growth in the test with IGROV1 ovarian was 95.8%; in the test with HS 578T breast, 87.7%; in the test with NCI/ADR-RES ovarian, 76%.

Regarding `COc1cc(-c2n[nH]nc2-c2ccc3c(c2)OCCO3)cc(OC)c1OC`, the growth in the test with SR leukemia is 9.29% (active); in the test on RPMI-8226 leukemia, 0.653% (active); with OVCAR-8 ovarian, 9.51% (active); in the test on OVCAR-5 ovarian it was 11.7%; in the test on OVCAR-4 ovarian, 34.8%; with SK-OV-3 ovarian, 3.32% (active). Further, the growth in the test on IGROV1 ovarian was 21.9%; in the test with OVCAR-3 ovarian, -33.9% (active); in the test with NCI/ADR-RES ovarian, 2.71% (active).

As for `CNC(C)=O`, the growth with SR leukemia is 88.2%; in the test with RPMI-8226 leukemia, 103%; in the test on OVCAR-8 ovarian it was 102%; in the test on OVCAR-5 ovarian, 95.8%; in the test with OVCAR-4 ovarian, 104%; in the test with SK-OV-3 ovarian it was 102%. Besides, the results for the growth with IGROV1 ovarian, in the test with OVCAR-3 ovarian and with NCI/ADR-RES ovarian were 105%, 75.8% and 102%, respectively.

For the compound `COC1=CC(c2ccc[nH]2)=N/C1=C\c1[nH]c(C)c(C(=O)CCC(=O)Oc2ccc3c(c2)CCC2C3CC[C@]3(C)[C@@H](O)CC[C@@H]23)c1C` (stereo partly specified), the growth in the test with SR leukemia was -17.6% (active); with RPMI-8226 leukemia, -12.2% (active); in the test with OVCAR-8 ovarian, -3.79% (active); in the test with OVCAR-5 ovarian it was 27.7%; in the test on OVCAR-4 ovarian it was 43.1%; in the test on SK-OV-3 ovarian, 51.1%. Also, the growth in the test with IGROV1 ovarian was 16.8%; in the test on HS 578T breast, 20.4%; in the test on NCI/ADR-RES ovarian it was 8.32% (active).

As for `COc1ccc(NC(=O)CSc2nc3ccccc3c(=O)n2-c2ccccc2C(F)(F)F)c(OC)c1OC`, the growth in the test with SR leukemia was 103%; in the test with RPMI-8226 leukemia it was 93.1%; in the test on OVCAR-8 ovarian it was 98%; in the test on OVCAR-5 ovarian it was 97.5%; in the test with OVCAR-4 ovarian, 97.3%; in the test on SK-OV-3 ovarian it was 89.4%. Moreover, the growth in the test with IGROV1 ovarian is 127%; in the test with OVCAR-3 ovarian it was 104%; with NCI/ADR-RES ovarian, 102%.
